An excerpt weighted towards active compounds, which were near 1.9% of everything screened.
PP1 counter: blocks human PP1-alpha phosphatase, a PP5 counter-screen | P62136 | purified PP1alpha, OMFP fluorescence | inhibition, % at 6.7 µM | actives 0.9% (n = 320,000);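 active = inhibition above the mean inhibition of all tested compounds plus 3 SD, computed separately for each screening campaign, cut at about 15% in these data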
H9c2 protect: myocardial damage modulation in H9c2 cells; AID 588492; H9c2 cardiomyocytes, H2O2 injury protection, ATPLite, 2 h; protection from H2O2 cell death, % at 20 µM; actives 0.63% (n = 360,000);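 active = compounds giving at least 50% protection of heart cells from peroxide-induced death in the single-dose screen, raw or plate-pattern-corrected value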
ATG4B inhibitor: blocks human ATG4B protease cleavage of LC3 substrate. Q9Y4P1. actives 0.51% (n = 340,000). ATG4B cleavage of LC3-PLA2, NBD-HPC fluorescence, 1 h. inhibition, % at 8.33 µM; in the data active = inhibition above about 40%
Target sequence (Q9Y4P1 whole entry, looked up): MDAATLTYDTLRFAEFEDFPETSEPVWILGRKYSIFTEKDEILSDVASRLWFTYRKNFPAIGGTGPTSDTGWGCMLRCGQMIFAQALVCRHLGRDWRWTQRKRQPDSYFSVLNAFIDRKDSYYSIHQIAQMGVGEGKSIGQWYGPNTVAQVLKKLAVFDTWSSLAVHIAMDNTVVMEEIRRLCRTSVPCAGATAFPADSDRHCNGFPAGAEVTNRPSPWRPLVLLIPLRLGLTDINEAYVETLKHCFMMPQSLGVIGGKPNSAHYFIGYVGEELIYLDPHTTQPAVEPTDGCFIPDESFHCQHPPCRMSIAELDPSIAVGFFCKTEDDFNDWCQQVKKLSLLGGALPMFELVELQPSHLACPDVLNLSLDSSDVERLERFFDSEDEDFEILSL
PP5 primary: blocks human protein phosphatase 5 activity; purified PP5c, OMFP substrate fluorescence; actives 0.18% (n = 320,000); inhibition, % at 6.7 µM; P53041; AID 1987;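 active = inhibition above the campaign's mean inhibition across all tested compounds plus 3 SD, cut at about 9.5% in these data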
PP1 inh confirm: confirmation of human PP1 phosphatase inhibitors. shares compounds with PP1 counter. purified PP1alpha, OMFP substrate fluorescence. inhibition, % at 6.7 µM. actives 52% (n = 1,900). AID 2358;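 active = mean PP1 inhibition above a set limit taken from the earlier primary screen, cut at about 15% in these data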
PP5 inh counter: PP5 phosphatase inhibition, counter-screen for PP1 inhibitors; shares compounds with PP1 counter; purified PP5c, OMFP fluorescence; inhibition, % at 6.7 µM; actives 4% (n = 1,900); AID 2360;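 active = mean PP5 inhibition over triplicate wells above about 9.5% taken from the earlier PP1 screen, limit read from the data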
Hits are given with their value; i = inactive; nt = not tested or not shown.

SMILES	PP1 counter	H9c2 protect	ATG4B inhibitor	PP5 primary	PP1 inh confirm	PP5 inh counter
COc1ccc(Cn2c(SCc3ccccc3C)nc3cc(OC)c(OC)cc3c2=N)cc1	30	i	nt	i	i	i
CC(=O)Cc1nsc(NC(=O)c2ccc(-c3cccc(Cl)c3)o2)n1	29	i	i	i	i	i
Cc1cccc(N2CCN(S(=O)(=O)c3ccc4c(c3)CC(=O)N4C)CC2)c1C	18	i	i	i	i	i
NC(=O)CC(NC(=O)Cc1ccc(Br)cc1)c1ccc(NCCc2cccc(F)c2)c([N+](=O)[O-])c1 (centres undefined)	18	i	i	i	23	i
O=C(CN(CC1CCCO1)C(=O)CNS(=O)(=O)c1ccc(Cl)cc1)NC1CCCC1 (centres undefined)	i	i	i	i	nt	nt
O=C(O)CN1C(=O)/C(=C\c2ccccc2OCc2ccc(Cl)cc2Cl)SC1=S	24	i	i	i	21	i
CCCCCCSc1cc(-c2nc3cc(C)ccn3c2NCCCC)ccc1OC	26.2	i	i	i	i	i
CC(=O)Oc1ccc(-c2ccc(C(=O)NCCc3ccc(S(N)(=O)=O)cc3)cc2)cc1	24.0	i	i	i	18.1	i
NC(=O)CC(NC(=O)c1ccc(Br)cc1)c1ccc(N2CCC(Cc3ccccc3)CC2)c([N+](=O)[O-])c1 (centres undefined)	19.8	i	i	i	i	i
CC(C)N1CC(C(=O)Nc2cc(Cl)cc(Cl)c2)CC1=O (centres undefined)	i	i	i	i	nt	nt
Cc1cccc(C(CC(=O)N2CCCCC2)c2ccccc2)c1O (centres undefined)	i	i	i	i	nt	nt
Cc1sc2nc(COC(=O)c3cccc(S(=O)(=O)N(C)c4ccccc4)c3)[nH]c(=O)c2c1C	20.9	i	i	i	25.4	i
CCOC(=O)CSc1nc2sc(C)c(C)c2c(=O)n1C	i	i	i	i	nt	nt
COc1ccc(Cc2nnc(NC(=O)Nc3cccc(OC)c3)s2)cc1	18.3	i	i	i	15.4	i
O=C(c1ccc(=O)[nH]c1)N(Cc1cccs1)C1(C(=O)NC2CCCC2)CCCCC1	19.3	i	i	i	i	i
COc1cc([N+](=O)[O-])cc(/C=N/NC(=O)c2cc(C)nc3ccccc23)c1O	i	i	i	i	nt	nt
CCn1c(SCC(=O)Nc2cc(C)on2)nc2sc3c(c2c1=O)CCCC3	23.1	i	i	i	27.7	i
Cc1cc(/C=C2\SC(=S)NC2=O)cc(C)c1O	i	i	i	i	nt	nt
CCc1cccc(NC(=O)c2ccc(Cn3c(=O)[nH]c4ccsc4c3=O)cc2)c1	18.1	i	i	i	i	i
O=C(O)c1ccc2ncsc2c1	19	i	i	i	37	i
Cc1ccc(C)c(S(=O)(=O)N2CCN(C(=O)CSc3ccccc3)CC2)c1	nt	i	i	nt	nt	nt
O=C(N/N=C/c1ccc(N2CCOCC2)s1)c1ccc(O)cc1	nt	i	nt	nt	nt	nt
CC(C)(C)OC(=O)N1CCCC(C(=O)Nc2cccc(C(=O)NCCCCc3ccccc3)c2)C1 (centres undefined)	nt	i	i	nt	nt	nt
O=c1ccn(CCc2c[nH]c3ccccc23)c2c1CCCC2	i	i	i	i	nt	nt
Cc1ccc(C(=O)N2Cc3ccccc3CC2C(=O)O)cc1 (centres undefined)	i	i	i	i	nt	nt
SMILES	PP1 counter	H9c2 protect	ATG4B inhibitor	PP5 primary	PP1 inh confirm	PP5 inh counter
N=c1c2c(-c3ccccc3)c(-c3ccccc3)n(Cc3ccco3)c2ncn1Cc1ccccc1	28	i	i	i	i	i
O=C(Cn1cc([N+](=O)[O-])ccc1=O)NCC(=O)Nc1ccc(F)c(F)c1F	nt	i	i	nt	nt	nt
CN(C)c1ccc(-c2cc(O)c3ncccc3c2)cc1	21	i	i	i	21	i
CS(=O)(=O)c1ccc2nc(NC(=O)c3ccc(Cn4cc(Br)cn4)o3)sc2c1	i	i	i	i	nt	nt
Cc1ccccc1C1c2[nH]c3ccccc3c2C[C@H]2C(=O)N(c3ccccc3C(=O)NCCN3CCOCC3)C(=O)N12 (some centres undefined)	i	i	i	i	nt	nt
CC1(C(=O)NS(=O)(=O)C2CC2)CCN(C(=O)c2cccc(OC(F)(F)F)c2)C1 (centres undefined)	nt	i	nt	nt	nt	nt
CC(C)(C)c1cc(S(=O)(=O)CCc2ccncc2)cc(C(C)(C)C)c1F	i	i	i	i	nt	nt
Cc1noc(C)c1COC(=O)COc1ccc2c(C)cc(=O)oc2c1	19	60	i	i	17	i
CCCCCCCCCCCCCCCC[n+]1cccc2ccccc21	52.2	i	51.4	i	37.5	i
CCCN(CCC)C(=O)CC(c1ccccc1)c1ccc(C)cc1O (centres undefined)	i	i	i	i	nt	nt
CC1(OC(=O)c2cccs2)C(=O)C=C2C=C(c3ccc(C#N)cc3)OC=C2C1=O (centres undefined)	21	nt	nt	i	i	i
COc1cc(S(=O)(=O)NCc2ccc(F)cc2)ccc1-n1cnnn1	i	i	i	i	nt	nt
O=C1N[C@H]2CC=C[C@H]2N(Cc2cccs2)c2ccccc21	nt	i	i	nt	nt	nt
CC(=O)C1(C)C(=O)N(c2ccc(C)cc2)C(=O)N1c1ccc(C)cc1 (centres undefined)	nt	i	i	nt	nt	nt
C#CCOCCOCCOCCNc1nc(N2CCN(C(=O)CCCCCCCCCCNC(=O)Cn3cc(CCCCCN)nn3)CC2)nc(N2CCN(C(=O)CCCCCCCCCCNC(=O)Cn3cc(C[C@@H](C)O)nn3)CC2)n1	i	i	i	i	nt	nt
COc1cc(NC(=O)c2cnc(N)s2)cc(C(=O)Nc2cccc(C(F)(F)F)c2)c1	32.0	i	i	i	33.8	i
CC(=O)N1Cc2ccccc2CC1C(=O)NCc1ccccc1F (centres undefined)	i	i	i	i	nt	nt
Cc1ccc2c(c1)C(c1ccncc1)=NNC(c1ccccc1)=N2	i	i	i	i	nt	nt
COc1cnc(-c2ccccn2)nc1Sc1ccc(Cl)cc1	34.9	i	i	i	45.6	i
Cc1ccc(S(=O)(=O)NC2CC2)cc1[N+](=O)[O-]	i	i	i	i	nt	nt
C#CCOCCOCCOCCNc1nc(N2CCN(C(=O)CCCCCCCCCCNC(=O)[C@@H](CCSC)n3cc(CCO)nn3)CC2)nc(N2CCN(C(=O)CCCCCCCCCCNC(=O)[C@H](CCC(=O)O)n3cc(CCCCCN)nn3)CC2)n1	18	i	i	i	37	i
Cc1ccc(C)c(Cn2nnc3c(=O)[nH]c(C(=O)NCc4ccco4)nc32)c1	19.4	i	i	i	i	i
CCCCN(C=O)c1c(CC)nc2ccc(C(=O)NCCN(C)C)cn12	nt	i	nt	nt	nt	nt
COC(=O)C1C2CCCCC1C(=O)O2 (centres undefined)	nt	i	i	nt	nt	nt
Cc1cc(C2=NNC(=Nc3ccc(S(=O)(=O)N4CCOCC4)cc3)SC2)c(C)n1C	17.8	i	i	i	i	i
CCc1nnc(NS(=O)(=O)c2ccc(NC(=S)NC(=O)/C=C/c3ccc(F)cc3)cc2)s1	19.6	i	i	i	i	i
CC1CC(C)(C)CC2(C1)NC(=O)N(CC(=O)Nc1ccc(N3CCCCC3)cc1)C2=O (centres undefined)	i	i	i	i	nt	nt
CCCCCCSc1cc(-c2nc3ccc(C)cn3c2NCc2ccccc2)ccc1OC	20.5	i	i	i	i	i
Cc1cc(N2C(=O)C(O)=C(C(=O)c3ccco3)C2c2cccc(Oc3ccccc3)c2)no1 (centres undefined)	25	i	i	i	26	i
Cc1ccc(C)c(S(=O)(=O)N2CCN(c3nc(-c4cccnc4)nc4ccccc34)CC2)c1	18.6	i	i	i	18.4	i
